Among the data in PubChem BioAssay are inhibition values, retold here.

Calls of active or inactive are those of the source. Unless noted, no stated cut-off is given here; in the data, active means inhibition above about 42%; inactive means the rest.

Assay [1] can be described thus: StAR promoter reporter inhibitors, counter-screen for LRH-1 inverse agonist project, cell-based, luminescence, high throughput (AID 651611; in the data active means inhibition above about 28%). The conditions noted are these: StAR promoter luciferase reporter counterscreen, at 3.6 µM, stronger effect = higher value.
For assay [2], the target named is Nuclear receptor subfamily 5 group A member 2 (Homo sapiens) (UniProt O00482). Kind of assay: LRH-1 (NR5A2) inverse agonists, retest, confirmation, cell-based, luminescence (AID 651613).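 Further: HEK293T cells co-transfected with LRH-1 and StAR promoter luciferase reporter; 0% = vehicle wells and 100% = parental cells lacking receptor.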 The conditions noted are these: cell-based LRH-1 luciferase reporter, inverse agonism; at 3.6 µM; stronger effect = higher value.
Assay [3] has as its target Steroidogenic factor 1 (Homo sapiens) (UniProt Q13285). Kind of assay: SF1 (NR5A1) inverse agonists, counter-screen for LRH-1 inverse agonist project, cell-based, luminescence, high throughput (AID 651614; in the data active means inhibition above about 44%;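 further: cells cotransfected with StAR promoter reporter and SF1 expression vector; 0% = vehicle on cells with receptor and 100% = vehicle on cells lacking receptor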). The conditions noted are these: cell-based SF1 luciferase reporter, at 3.6 µM, stronger effect = higher value. On the technique in general: The purpose of a counterscreen is to sort out artefacts and off-target activity.

Assay [4] is described as follows: VP16 transactivation reporter inhibitors, counter-screen for LRH-1 inverse agonist project, cell-based, luminescence, high throughput (AID 651615; in the data active means inhibition above about 33%). As to conditions: Gal4-VP16 luciferase reporter cells, at 3.6 µM, stronger effect = higher value.
Assay [5] has as its system transactivating tegument protein VP16 (Human herpesvirus 1). Kind of assay: VP16 transactivation reporter inhibitors, counter-screen for SRC2 inhibitor project, cell-based, luminescence, single concentration (AID 652007; in the data active means inhibition above about 36%). As to conditions: cell-based VP16 transactivation luciferase reporter, at 8.9 µM, stronger effect = higher value.
Assay [6] concerns the target Nuclear receptor coactivator 2 (Homo sapiens) (UniProt Q15596). Kind of assay: SRC2 coactivator transcriptional activity inhibitors, confirmation, cell-based, luminescence, HEK293, triplicate (AID 652008;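 active means mean inhibition above 46.5%, the solvent-only control mean plus 3 SD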;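 further: 0% = DMSO-treated cells and 100% = Gossypol at 36 µM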). The conditions noted are these: HEK293 GAL4-SRC2 luciferase reporter, at 8.9 µM, stronger effect = higher value. In general terms: In a reporter assay the amount or activity of a reporter protein is the signal.

Sequence of Steroidogenic factor 1 (Homo sapiens) (Q13285 whole entry, looked up): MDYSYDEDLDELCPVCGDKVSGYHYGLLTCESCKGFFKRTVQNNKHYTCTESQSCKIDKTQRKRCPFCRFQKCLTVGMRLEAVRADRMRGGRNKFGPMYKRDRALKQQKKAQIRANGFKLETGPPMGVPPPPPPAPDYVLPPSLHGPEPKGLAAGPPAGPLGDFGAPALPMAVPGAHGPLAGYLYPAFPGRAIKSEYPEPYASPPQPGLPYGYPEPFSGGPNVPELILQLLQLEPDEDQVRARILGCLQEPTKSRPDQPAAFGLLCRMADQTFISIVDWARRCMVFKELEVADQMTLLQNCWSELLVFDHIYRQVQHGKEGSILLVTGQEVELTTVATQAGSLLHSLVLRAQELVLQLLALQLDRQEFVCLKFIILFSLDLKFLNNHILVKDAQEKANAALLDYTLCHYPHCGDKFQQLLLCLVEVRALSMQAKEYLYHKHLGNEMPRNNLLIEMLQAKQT
Sequence of Nuclear receptor subfamily 5 group A member 2 (Homo sapiens) (O00482 whole entry, looked up): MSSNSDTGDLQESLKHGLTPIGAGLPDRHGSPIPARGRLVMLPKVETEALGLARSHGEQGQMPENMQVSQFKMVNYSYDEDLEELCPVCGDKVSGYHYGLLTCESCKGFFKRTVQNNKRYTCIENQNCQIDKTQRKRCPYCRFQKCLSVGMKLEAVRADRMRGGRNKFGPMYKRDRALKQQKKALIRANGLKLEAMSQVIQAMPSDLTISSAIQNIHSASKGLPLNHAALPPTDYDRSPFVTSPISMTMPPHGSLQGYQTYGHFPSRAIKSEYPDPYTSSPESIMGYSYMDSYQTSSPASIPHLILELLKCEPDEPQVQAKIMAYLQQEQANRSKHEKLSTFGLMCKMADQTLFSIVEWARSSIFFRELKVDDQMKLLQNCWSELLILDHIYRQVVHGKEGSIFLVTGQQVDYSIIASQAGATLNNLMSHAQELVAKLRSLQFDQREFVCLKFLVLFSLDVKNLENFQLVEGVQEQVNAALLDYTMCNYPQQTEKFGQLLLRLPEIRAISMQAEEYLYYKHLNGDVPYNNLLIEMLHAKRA
Sequence of Nuclear receptor coactivator 2 (Homo sapiens) (Q15596 whole entry, looked up, the tested form may be a part): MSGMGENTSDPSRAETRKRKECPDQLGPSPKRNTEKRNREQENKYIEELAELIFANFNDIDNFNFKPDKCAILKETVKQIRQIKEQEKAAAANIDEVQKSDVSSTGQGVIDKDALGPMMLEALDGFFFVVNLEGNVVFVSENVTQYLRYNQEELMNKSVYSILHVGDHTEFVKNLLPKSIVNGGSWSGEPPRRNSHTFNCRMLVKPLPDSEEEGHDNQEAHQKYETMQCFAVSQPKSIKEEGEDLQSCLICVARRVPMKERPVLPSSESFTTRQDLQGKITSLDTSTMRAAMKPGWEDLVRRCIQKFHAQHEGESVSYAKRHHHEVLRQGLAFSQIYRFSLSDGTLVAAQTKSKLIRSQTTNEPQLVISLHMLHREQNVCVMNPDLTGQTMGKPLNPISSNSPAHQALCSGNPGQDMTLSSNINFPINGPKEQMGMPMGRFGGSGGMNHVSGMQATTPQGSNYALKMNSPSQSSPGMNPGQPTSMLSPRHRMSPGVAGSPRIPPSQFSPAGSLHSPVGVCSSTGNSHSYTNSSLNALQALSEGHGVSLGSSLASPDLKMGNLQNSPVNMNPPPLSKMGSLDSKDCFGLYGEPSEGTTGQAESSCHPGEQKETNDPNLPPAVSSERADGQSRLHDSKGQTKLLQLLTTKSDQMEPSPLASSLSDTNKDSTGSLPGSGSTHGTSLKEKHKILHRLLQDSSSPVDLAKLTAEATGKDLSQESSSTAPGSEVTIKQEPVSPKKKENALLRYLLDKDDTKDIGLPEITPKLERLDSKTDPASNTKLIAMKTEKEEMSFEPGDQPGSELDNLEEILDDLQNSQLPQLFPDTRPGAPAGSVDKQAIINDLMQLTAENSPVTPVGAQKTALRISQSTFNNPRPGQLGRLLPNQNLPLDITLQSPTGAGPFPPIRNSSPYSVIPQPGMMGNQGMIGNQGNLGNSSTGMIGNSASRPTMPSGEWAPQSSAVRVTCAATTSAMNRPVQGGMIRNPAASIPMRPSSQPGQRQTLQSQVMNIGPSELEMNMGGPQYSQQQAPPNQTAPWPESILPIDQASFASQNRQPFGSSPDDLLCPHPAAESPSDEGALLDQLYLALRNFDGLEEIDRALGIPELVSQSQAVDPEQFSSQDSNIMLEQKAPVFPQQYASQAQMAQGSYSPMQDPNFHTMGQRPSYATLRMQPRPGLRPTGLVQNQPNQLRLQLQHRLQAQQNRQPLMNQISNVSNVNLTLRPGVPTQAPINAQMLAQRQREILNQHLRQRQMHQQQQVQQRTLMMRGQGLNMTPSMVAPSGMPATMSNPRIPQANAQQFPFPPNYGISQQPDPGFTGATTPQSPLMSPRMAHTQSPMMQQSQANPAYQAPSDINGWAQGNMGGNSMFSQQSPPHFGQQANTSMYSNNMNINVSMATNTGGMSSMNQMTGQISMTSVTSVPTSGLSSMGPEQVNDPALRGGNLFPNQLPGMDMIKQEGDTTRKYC

Usually inhibition stands for the relative decrease from the control value, in per cent. Consider `O=C(Cn1cnc2c(nnn2-c2ccccc2)c1=O)NCC1CCCO1` (stereo not given), for which the inhibition in assay [1] is -2.93% (inactive); in assay [2], 16.6% (inactive); in assay [3] it was -2.18% (inactive); in assay [4] it was 7.48% (inactive).

With `Cc1ccc(N2CC(C(=O)Nc3nc4ccc(S(C)(=O)=O)cc4s3)CC2=O)cc1C` (stereo not given), the inhibition was 11.2% (inactive) in assay [1], 44.6% (active) in assay [2], 34.7% (inactive) in assay [3] and -2.05% (inactive) in assay [4].

Regarding `Cc1nc2ccc(NS(=O)(=O)c3ccc4c(c3)OCCO4)cc2s1`, the inhibition in assay [1] was 7.73% (inactive); in assay [2] it was 56.4% (active); in assay [3], 57.4% (active); in assay [4], 52.6% (active).

As for `Cc1ccc[n+](CC(=O)Nc2ccc([N+](=O)[O-])cc2)c1`, the inhibition in assay [1] is 12.6% (inactive); in assay [2], 63.1% (active); in assay [3], 57% (active); in assay [4], -13.3% (inactive).

For `Cc1ccccc1C(=O)O/N=C/c1c(N2CCOCC2)n(C)c2ccccc12`, the inhibition in assay [1] is 76.4% (active); in assay [2], 84.3% (active); in assay [3] it was 91.4% (active); in assay [4], 58.8% (active).

As to `COc1ccc(CCNc2ncnc3sc(C)cc23)cc1OC`, the inhibition in assay [1] was 35.5% (active); in assay [2], 90.1% (active); in assay [3], 57.7% (active); in assay [4] it was 57.9% (active); in assay [5] it was 16.6% (inactive); in assay [6], 25.8% (inactive).

Consider `COc1ccc(CCNC(=O)COC(=O)Cc2ccccc2[N+](=O)[O-])cc1`, for which the inhibition was 8.86% (inactive) in assay [1], 65.5% (active) in assay [2], 61.4% (active) in assay [3] and -6.51% (inactive) in assay [4].

As to `C#CCN(C[C@@H]1[C@@H](OC(=O)Nc2cccs2)[C@@H](OC(=O)Nc2cccs2)Cn2c(=O)ccc(=O)n21)S(=O)(=O)c1ccc(C)cc1`, the inhibition in assay [1] was 32% (active); in assay [2], 54.4% (active); in assay [3] it was 54.8% (active); in assay [4] it was 36.8% (active); in assay [5], 26.4% (inactive); in assay [6], 88.2% (active).

With `O=C1C(Cl)=C(N2CCOCC2)C(=O)N1c1ccc(Br)cc1`, the inhibition in assay [1] is 12.1% (inactive); in assay [2], 53.2% (active); in assay [3], 50.8% (active); in assay [4], 4.3% (inactive).

`COc1ccc(-c2c(C)cc3oc(=O)cc(-c4ccccc4)c3c2C)cc1`: the inhibition in assay [1] is 10.6% (inactive); in assay [2], 54.8% (active); in assay [3] it was 45.4% (active); in assay [4], 17.3% (inactive).

As to `O=C(CCl)Nc1ccc2c(c1)OCO2`, the inhibition was 37.1% (active) in assay [1], 60.3% (active) in assay [2], 62.4% (active) in assay [3] and -14.7% (inactive) in assay [4].

As to `CC(C)(C)c1ccc(C(=O)Nc2ccc(C(=O)NCc3cccnc3)cc2)cc1`, the inhibition in assay [1] is 82.1% (active); in assay [2], 90.4% (active); in assay [3], 93.2% (active); in assay [4], 61% (active).

Consider `CC1(C(=O)NCc2ccc(Cl)cc2)CCN1C(=O)Cc1ccc(Cl)cc1Cl` (stereo not given), for which the inhibition in assay [1] was 16% (inactive); in assay [2], 44.1% (active); in assay [3], 46.5% (active); in assay [4], 4.22% (inactive).

Consider `CCOc1ccc(OCCN2C(=O)NC(Cc3c[nH]c4ccccc34)C2=O)cc1` (stereo not given), for which the inhibition in assay [1] is 13.2% (inactive); in assay [2], 54.9% (active); in assay [3], 58.2% (active); in assay [4], 4.66% (inactive).

For the compound `Cc1ccc(NC(=O)CSc2nc3[nH]c(=O)cc(O)c3s2)c(Br)c1`, the inhibition was 5.79% (inactive) in assay [1], 56.3% (active) in assay [2], 46.5% (active) in assay [3] and -1.62% (inactive) in assay [4].

As for `COc1ccc(/C=N/NC(=O)c2cc(-c3ccc(C)cc3C)nc3ccccc23)cc1COC(C)=O`, the inhibition was 1.71% (inactive) in assay [1], 52.8% (active) in assay [2], 50.6% (active) in assay [3] and -17.4% (inactive) in assay [4].

As for `COc1ccc(CCNC(=O)c2cc(-c3ccco3)on2)cc1OC`, the inhibition was -181% (inactive) in assay [1], 43.8% (active) in assay [2], 50.5% (active) in assay [3] and -5.34% (inactive) in assay [4].

As for `O=C(c1ccc(Oc2ccc(Cl)cc2)c([N+](=O)[O-])c1)N1CCCC1`, the inhibition in assay [1] is -14.7% (inactive); in assay [2], 33.5% (inactive); in assay [3], 38% (inactive); in assay [4], -0.01% (inactive).

In the case of `CC[n+]1ccc(/C=C/c2ccc(N(C)C)cc2)c2ccccc21`, the inhibition in assay [1] is 77.7% (active); in assay [2], 110% (active); in assay [3], 94.1% (active); in assay [4] it was 91.1% (active).

With `Cc1ccc(CC(=O)Nc2ccncc2)cc1`, the inhibition in assay [1] was 7.72% (inactive); in assay [2] it was 64.3% (active); in assay [3], 64.9% (active); in assay [4], 40.5% (active).

As to `COC(=O)c1ccc(NC(=O)CN2CCN(c3ccc(Cl)cc3)CC2)cc1`, the inhibition is -0.66% (inactive) in assay [1], 52.3% (active) in assay [2], 45.8% (active) in assay [3] and 2.51% (inactive) in assay [4].

As for `CC(=O)Nc1ccc(NC(=O)CSc2nnc(COc3ccccc3C)n2CC2CCCO2)cc1` (stereo not given), the inhibition in assay [1] is 16.5% (inactive); in assay [2] it was 64.6% (active); in assay [3], 57.3% (active); in assay [4], -5.23% (inactive).

With `O=c1c2ccccc2ncn1Cc1ccco1`, the inhibition in assay [1] is 1.6% (inactive); in assay [2], 10.5% (inactive); in assay [3] it was 18.4% (inactive); in assay [4], 0.81% (inactive).

For `CCC(c1nnnn1-c1c(C)cccc1C)N1CCN(c2ccc(C(F)(F)F)cc2[N+](=O)[O-])CC1` (stereo not given), the inhibition was 7.27% (inactive) in assay [1], 18.6% (inactive) in assay [2], 5.25% (inactive) in assay [3] and 10% (inactive) in assay [4].
